{"source": "PubChem BioAssay (NCI)", "note": "This is part of a sample that, as a whole, favours compounds with a hit. Of some 83,000 tested, about 20% had one in any assay.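 How to read the values: 0–100, growth inhibition (40 = 60% inhibited); 0, no net growth; -100 to 0, cell death (-40 = 40% of starting cells died; -100 = all dead).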 Unmarked numbers belong to inactive results. Calls of active or inactive are those of the source. Rule for the calls: active = growth percent below 10; inactive = the rest.", "data": [{"test_system": "NCI-H23 lung", "test": "NCI-60 one-dose screen, 48 h (100 = growth as untreated, 0 = no growth, -100 = all killed)", "conditions": "10 µM unless noted", "values": [{"smiles": "Nc1ccc(CCCCc2ccccc2)c(Cl)c1", "growth": "101%"}, {"smiles": "Nc1ccc(S(=O)(=O)Nc2ccsc2-c2nc(-c3ccccc3)no2)cc1", "growth": "83.5%"}, {"smiles": "C=C(CNCCc1ccc(O)cc1)[C@@H]1CC[C@]2(COC3CCCCO3)CC[C@]3(C)[C@H](CC[C@@H]4[C@@]5(C)CCC(NCCO)C(C)(C)[C@@H]5CC[C@]43C)[C@@H]12", "note": "(stereo partly drawn)", "growth": "-81% (active)"}, {"smiles": "OC(COc1cccc2ccccc12)CN1CCN(c2ccccc2)CC1", "note": "(stereo not drawn)", "growth": "87.3%"}, {"smiles": "Cc1[nH]c(-c2nc3ccccc3[nH]2)c(C)c1C(=O)N1CCc2sccc2C1", "growth": "91.2%"}, {"smiles": "CC(C)n1nc(C#Cc2cccc(NC(=O)c3cccc(C(F)(F)F)c3)c2)c2c(N)ncnc21", "growth": "-3.4% (active)"}, {"smiles": "Cc1cc(NS(=O)(=O)c2ccccc2)c(OS(=O)(=O)c2ccccc2)cc1C", "growth": "98.6%"}, {"smiles": "OCCCCc1nccc2c1[nH]c1ccccc12", "growth": "98.8%"}, {"smiles": "C=C(C)[C@@H]1CC[C@]2(CNCCO)CC[C@]3(C)[C@H](CC[C@@H]4[C@@]5(C)CCC(N)[C@@](C)(CO)[C@@H]5CC[C@]43C)[C@@H]12", "note": "(stereo partly drawn)", "growth": "46.8%"}, {"smiles": "OC(c1cccc(OCc2ccccc2)c1)c1nnc(-c2ccccc2)o1", "note": "(stereo not drawn)", "growth": "83%"}, {"smiles": "Cl.[Pt].[c-]1ccccc1-c1ccccn1.c1ccc(P(c2ccccc2)C([PH+](c2ccccc2)c2ccccc2)[PH+](c2ccccc2)c2ccccc2)cc1", "growth": "5.59% (active)"}, {"smiles": "COc1cc2c(c(OC)c1OC)C(=O)/C(=C/c1cc(C)c(O)c(C)c1)S2", "growth": "36.9%"}, {"smiles": "O=C(Nc1ccccn1)[C@H](O)[C@@H](O)C(=O)N1CCOCC1", "growth": "106%"}, {"smiles": "CC(C)(C)N1CC(OC(N)=O)C1", "growth": "91.2%"}, {"smiles": "O=C(NC1CCOCC1)c1ccc2c(c1)CN(c1ncc(Cc3cccc(-n4cccn4)c3)s1)CC2", "growth": "57.7%"}, {"smiles": "CN1C[C@@H](c2ccc(Cl)cc2)[C@]2(NC(=S)N(c3ccc(F)c(Cl)c3)C2=O)[C@@]12C(=O)NC1C=CC(Cl)=C[C@H]12", "note": "(stereo partly drawn)", "growth": "51.9%"}, {"smiles": "CCCN1CCN(c2ccc3nc(-c4ccc5nc(-c6ccc(OCC)c(OCC)c6)[nH]c5c4)[nH]c3c2)CC1", "growth": "-53.3% (active)"}, {"smiles": "NC(=S)c1csc(CCNC(=O)c2ccccc2)n1", "growth": "100%"}, {"smiles": "CCN(CCO)CC(=O)c1cc(Cl)cc(Cl)c1Cl", "growth": "96.6%"}, {"smiles": "C=CC(=O)Nc1cccc(C)c1Nc1cc(-c2cccnc2Cc2c(C)c(OC)cc(OC)c2C)ncn1", "growth": "54.4%"}, {"smiles": "N#Cc1c(NC(=O)c2ccccc2I)sc2c1CCCC2", "growth": "73.4%"}, {"smiles": "C#CC[C@H](N)C(=O)O", "growth": "103% [20 µM]"}, {"smiles": "COc1ccc(-n2ncn(CCCCCCn3cnn(-c4ccc(OC)cc4)c3=O)c2=O)cc1", "growth": "82.9%"}, {"smiles": "CC(C)OC(=O)OCOP(=O)(OCOC(=O)OC(C)C)C1CCCN(O)C1=O", "note": "(stereo not drawn)", "growth": "69.6%"}, {"smiles": "O=C(/C=C/C12c3ccccc3C(c3ccccc31)C1C(=O)N(c3ccc(Cl)cc3)C(=O)C12)c1ccccn1", "note": "(stereo not drawn)", "growth": "-22.6% (active)"}, {"smiles": "Cc1ccc(S(=O)(=O)N(CC[C@@H]2C[C@H]2c2cc3ccccc3o2)C(=O)NC2CCCCC2)cc1", "growth": "78.2%"}, {"smiles": "COc1cc2c(cc1OC)-c1ccc3cc4c(cc3c1N(CCCN1CCCCC1)C2)OCO4", "growth": "70.4%"}, {"smiles": "COc1cc2cc(Oc3ccc(NC(=O)Nc4cc(C(F)(F)F)cc(C(F)(F)F)c4)cc3)c(C)nc2cc1OCCN1CCCCC1", "growth": "-73.3% (active)"}, {"smiles": "CCN(CC)CCOC(=O)Nc1ccccc1Cl", "growth": "105%"}, {"smiles": "COc1cc(CNC(=O)/C=C/C=C/c2ccc3c(c2)OCO3)ccc1OCc1cn(-c2ccc(Cl)c(Cl)c2)nn1", "growth": "-34.1% (active)"}, {"smiles": "N#C/C=C(\\c1ccc([N+](=O)[O-])cc1)n1nnc2cc(Cl)c(Cl)cc21", "growth": "40.8%"}, {"smiles": "CNC(=O)c1c(NC(=O)c2ccc(C(C)(C)C)cc2)sc2c1CCC(=O)C2", "growth": "6.65% (active)"}, {"smiles": "CCCCOc1ccc(NC(=O)n2nc(N=NN(C)C)c3ccc(Cl)cc32)cc1", "growth": "94.2%"}, {"smiles": "CC[C@@H](C[C@H](CCO)c1ccccc1)c1cc2ccccc2o1", "growth": "92.7%"}, {"smiles": "N=c1ccn2c(n1)OC1C(O)C(CO)OC12", "note": "(stereo not drawn)", "growth": "24.7%"}, {"smiles": "Cc1cc(N2CCCCC2)nc(N(CCNc2ccnc3cc(Cl)ccc23)Cc2ccccn2)n1", "growth": "53.7%"}, {"smiles": "CCOc1ccc2nc(-c3cccc(OCC(=O)NC(C)C)c3)nc(Nc3ccc(-c4cn[nH]c4)cc3)c2c1", "growth": "11.3%"}, {"smiles": "C=C1C(=O)O[C@H]2[C@H]1CC/C(Cn1cc(CNCCc3c[nH]c4ccc(Cl)cc34)nn1)=C\\CC[C@@]1(C)O[C@@H]21", "growth": "92.9%"}, {"smiles": "CS(=O)(=O)c1ccc(-c2nc3cc(Cl)ccc3n2CC(=O)N/N=C/c2ccc(Cl)cc2)cc1", "growth": "60.3%"}]}, {"test_system": "NCI-H226 lung", "test": "NCI-60 one-dose screen, 48 h (100 = growth as untreated, 0 = no growth, -100 = all killed)", "conditions": "10 µM unless noted", "values": [{"smiles": "Nc1ccc(CCCCc2ccccc2)c(Cl)c1", "growth": "96.8%"}, {"smiles": "Nc1ccc(S(=O)(=O)Nc2ccsc2-c2nc(-c3ccccc3)no2)cc1", "growth": "84.5%"}, {"smiles": "C=C(CNCCc1ccc(O)cc1)[C@@H]1CC[C@]2(COC3CCCCO3)CC[C@]3(C)[C@H](CC[C@@H]4[C@@]5(C)CCC(NCCO)C(C)(C)[C@@H]5CC[C@]43C)[C@@H]12", "note": "(stereo partly drawn)", "growth": "-54.2% (active)"}, {"smiles": "OC(COc1cccc2ccccc12)CN1CCN(c2ccccc2)CC1", "note": "(stereo not drawn)", "growth": "99.1%"}, {"smiles": "Cc1[nH]c(-c2nc3ccccc3[nH]2)c(C)c1C(=O)N1CCc2sccc2C1", "growth": "88.3%"}, {"smiles": "CC(C)n1nc(C#Cc2cccc(NC(=O)c3cccc(C(F)(F)F)c3)c2)c2c(N)ncnc21", "growth": "-0.0561% (active)"}, {"smiles": "Cc1cc(NS(=O)(=O)c2ccccc2)c(OS(=O)(=O)c2ccccc2)cc1C", "growth": "101%"}, {"smiles": "OCCCCc1nccc2c1[nH]c1ccccc12", "growth": "90.7%"}, {"smiles": "C=C(C)[C@@H]1CC[C@]2(CNCCO)CC[C@]3(C)[C@H](CC[C@@H]4[C@@]5(C)CCC(N)[C@@](C)(CO)[C@@H]5CC[C@]43C)[C@@H]12", "note": "(stereo partly drawn)", "growth": "94.1%"}, {"smiles": "OC(c1cccc(OCc2ccccc2)c1)c1nnc(-c2ccccc2)o1", "note": "(stereo not drawn)", "growth": "66.9%"}, {"smiles": "Cl.[Pt].[c-]1ccccc1-c1ccccn1.c1ccc(P(c2ccccc2)C([PH+](c2ccccc2)c2ccccc2)[PH+](c2ccccc2)c2ccccc2)cc1", "growth": "7.37% (active)"}, {"smiles": "COc1cc2c(c(OC)c1OC)C(=O)/C(=C/c1cc(C)c(O)c(C)c1)S2", "growth": "34.3%"}, {"smiles": "O=C(Nc1ccccn1)[C@H](O)[C@@H](O)C(=O)N1CCOCC1", "growth": "95.3%"}, {"smiles": "CC(C)(C)N1CC(OC(N)=O)C1", "growth": "98.2%"}, {"smiles": "O=C(NC1CCOCC1)c1ccc2c(c1)CN(c1ncc(Cc3cccc(-n4cccn4)c3)s1)CC2", "growth": "62%"}, {"smiles": "CN1C[C@@H](c2ccc(Cl)cc2)[C@]2(NC(=S)N(c3ccc(F)c(Cl)c3)C2=O)[C@@]12C(=O)NC1C=CC(Cl)=C[C@H]12", "note": "(stereo partly drawn)", "growth": "59.8%"}, {"smiles": "CCCN1CCN(c2ccc3nc(-c4ccc5nc(-c6ccc(OCC)c(OCC)c6)[nH]c5c4)[nH]c3c2)CC1", "growth": "-58.2% (active)"}, {"smiles": "NC(=S)c1csc(CCNC(=O)c2ccccc2)n1", "growth": "116%"}, {"smiles": "CCN(CCO)CC(=O)c1cc(Cl)cc(Cl)c1Cl", "growth": "88.6%"}, {"smiles": "C=CC(=O)Nc1cccc(C)c1Nc1cc(-c2cccnc2Cc2c(C)c(OC)cc(OC)c2C)ncn1", "growth": "46.1%"}, {"smiles": "N#Cc1c(NC(=O)c2ccccc2I)sc2c1CCCC2", "growth": "41.7%"}, {"smiles": "C#CC[C@H](N)C(=O)O", "growth": "106% [20 µM]"}, {"smiles": "COc1ccc(-n2ncn(CCCCCCn3cnn(-c4ccc(OC)cc4)c3=O)c2=O)cc1", "growth": "80.3%"}, {"smiles": "CC(C)OC(=O)OCOP(=O)(OCOC(=O)OC(C)C)C1CCCN(O)C1=O", "note": "(stereo not drawn)", "growth": "56.1%"}, {"smiles": "O=C(/C=C/C12c3ccccc3C(c3ccccc31)C1C(=O)N(c3ccc(Cl)cc3)C(=O)C12)c1ccccn1", "note": "(stereo not drawn)", "growth": "-49.3% (active)"}, {"smiles": "Cc1ccc(S(=O)(=O)N(CC[C@@H]2C[C@H]2c2cc3ccccc3o2)C(=O)NC2CCCCC2)cc1", "growth": "87.3%"}, {"smiles": "COc1cc2c(cc1OC)-c1ccc3cc4c(cc3c1N(CCCN1CCCCC1)C2)OCO4", "growth": "75.8%"}, {"smiles": "COc1cc2cc(Oc3ccc(NC(=O)Nc4cc(C(F)(F)F)cc(C(F)(F)F)c4)cc3)c(C)nc2cc1OCCN1CCCCC1", "growth": "22.1%"}, {"smiles": "CCN(CC)CCOC(=O)Nc1ccccc1Cl", "growth": "88.1%"}, {"smiles": "COc1cc(CNC(=O)/C=C/C=C/c2ccc3c(c2)OCO3)ccc1OCc1cn(-c2ccc(Cl)c(Cl)c2)nn1", "growth": "31.2%"}, {"smiles": "N#C/C=C(\\c1ccc([N+](=O)[O-])cc1)n1nnc2cc(Cl)c(Cl)cc21", "growth": "39.7%"}, {"smiles": "CNC(=O)c1c(NC(=O)c2ccc(C(C)(C)C)cc2)sc2c1CCC(=O)C2", "growth": "-2.45% (active)"}, {"smiles": "CCCCOc1ccc(NC(=O)n2nc(N=NN(C)C)c3ccc(Cl)cc32)cc1", "growth": "96.3%"}, {"smiles": "CC[C@@H](C[C@H](CCO)c1ccccc1)c1cc2ccccc2o1", "growth": "88%"}, {"smiles": "N=c1ccn2c(n1)OC1C(O)C(CO)OC12", "note": "(stereo not drawn)", "growth": "45.1%"}, {"smiles": "Cc1cc(N2CCCCC2)nc(N(CCNc2ccnc3cc(Cl)ccc23)Cc2ccccn2)n1", "growth": "63.5%"}, {"smiles": "CCOc1ccc2nc(-c3cccc(OCC(=O)NC(C)C)c3)nc(Nc3ccc(-c4cn[nH]c4)cc3)c2c1", "growth": "38.8%"}, {"smiles": "C=C1C(=O)O[C@H]2[C@H]1CC/C(Cn1cc(CNCCc3c[nH]c4ccc(Cl)cc34)nn1)=C\\CC[C@@]1(C)O[C@@H]21", "growth": "91.1%"}, {"smiles": "CS(=O)(=O)c1ccc(-c2nc3cc(Cl)ccc3n2CC(=O)N/N=C/c2ccc(Cl)cc2)cc1", "growth": "84.8%"}]}]}
